PME-1 inh: PME-1 inhibitors via competitive probe labeling, primary screen, biochemical, fluorescence polarization, FP-Rh probe, HTS; AID 2130, 2009; 320,000 tested, 0.53% active; recombinant PME-1; inhibition, % at 5.9 µM; Protein phosphatase methylesterase 1 (Homo sapiens), Q9Y570;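 active = inhibition above the campaign mean of all compounds plus 3 SD, cut at about 26% in these data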;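 also: competitive labeling of PME-1 active site by serine hydrolase directed probe; 0% = PME-1 with DMSO and 100% = wells lacking PME-1 enzyme; inhibitors block probe labeling so polarization falls and inhibition rises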
GSTO1 counter: inhibitors of recombinant GSTO1, primary screen, counter-screen for RBBP9 inhibitor project, biochemical, fluorescence polarization | inhibition, % at 5.96 µM | Glutathione S-transferase omega-1 (Homo sapiens), P78417 | 300,000 tested, 1.1% active | activity-based probe fluorescence polarization;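 active = inhibition above the campaign mean inhibition plus 3 SD, cut at about 35% in these data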;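 also: 0% = GSTO1-1 with DMSO and 100% = wells lacking GSTO1-1 enzyme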
Fam108B inh: mouse Fam108B serine hydrolase inhibitors, primary screen, counter-screen for RBBP9 inhibitor project, biochemical, fluorescence polarization; recombinant Fam108B, FP-Rh probe fluorescence polarization; inhibition, % at 9.51 µM; 300,000 tested, 0.33% active;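 active = inhibition above the screen mean inhibition plus 3 SD, computed separately per campaign, cut at about 18% in these data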;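 also: inhibitors lower polarization as less probe binds the enzyme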
LYPLA1 inh: LYPLA1 inhibitors, primary screen, counter-screen for PME1 inhibitor project, biochemical, fluorescence polarization, FP-Rh probe ABPP; 320,000 tested, 0.16% active; recombinant LYPLA1; inhibition, % at 5.9 µM; AID 2174, 2009; Acyl-protein thioesterase 1 (Homo sapiens), O75608;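 active = inhibition above the mean of all tested compounds plus 3 SD, set per campaign, cut at about 14% in these data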;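 also: inhibitors block serine hydrolase probe labeling of LYPLA1 so polarization falls; 0% = enzyme with DMSO and 100% = wells lacking LYPLA1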
LYPLA2 inh: LYPLA2 inhibitors, primary screen, counter-screen for PME1 inhibitor project, biochemical, fluorescence polarization, FP-Rh probe ABPP | Acyl-protein thioesterase 2 (Homo sapiens), O95372 | recombinant LYPLA2 | inhibition, % at 5.9 µM | 320,000 tested, 0.38% active | AID 2177, 2009;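 active = inhibition above the screen-wide mean plus 3 SD, limit set per campaign, cut at about 26% in these data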;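 also: 0% = LYPLA2 with DMSO and 100% = wells lacking LYPLA2 enzyme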
Target sequence (O95372 whole entry, looked up): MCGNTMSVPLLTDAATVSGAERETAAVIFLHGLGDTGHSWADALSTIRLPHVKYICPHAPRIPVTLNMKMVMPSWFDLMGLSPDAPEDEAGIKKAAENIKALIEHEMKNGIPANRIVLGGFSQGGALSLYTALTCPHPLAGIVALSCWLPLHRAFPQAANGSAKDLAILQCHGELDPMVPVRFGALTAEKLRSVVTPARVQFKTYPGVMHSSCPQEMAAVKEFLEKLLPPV
PAD4 inh: human PAD4 inhibitors, primary screen, biochemical, fluorescence polarization, 1536-well format; Protein-arginine deiminase type-4 (Homo sapiens), Q9UM07; recombinant PAD4, RCA probe fluorescence polarization; inhibition, % at 6.36 µM; 330,000 tested, 0.41% active;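 active = percent inhibition above a cutoff equal to the mean of all tested compounds plus 3 SD, cut at about 15% in these data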;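 also: 0% = PAD4 with RCA probe and DMSO and 100% = probe without PAD4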
The depositor's hits bear a star; . = no result shown. Most compounds without a hit are left out; they make up all but 1.8% or so of the library.

SMILES	PME-1 inh	GSTO1 counter	Fam108B inh	LYPLA1 inh	LYPLA2 inh	PAD4 inh
CCOC(=O)c1sc(/N=C/c2c(O)ccc3ccccc23)cc1C	3	39*	0	-1	3	1
O=C(O)c1cc(NN=Nc2cccc(S(=O)(=O)O)c2)cc([N+](=O)[O-])c1	-2	1	3	2	3	0
Cc1cccc(C(=O)NCC(=O)N2CCOCC2)c1	0	6	4	0	1	-3
CC(C)[C@H](NC(=O)c1ccccc1)C(=O)OCC(=O)c1ccc(S(=O)(=O)N2CCCCC2)cc1	1	37*	-1	1	1	-1
CC(=O)Nc1cccc(C(=O)N/N=C/c2ccc(F)cc2)c1	2	0	2	0	-2	-1
CC1CCN(C(=O)c2ccc(SCc3ccccc3F)c([N+](=O)[O-])c2)CC1	3	1	4	10	34*	-1
Cc1ccc(S(=O)(=O)N/N=C/c2ccc(O)c(O)c2)cc1[N+](=O)[O-]	-5	50*	-4	2	0	-3
Oc1cc(-n2cccn2)c(O)cc1-n1cccn1	-10	70*	-3	-1	-3	-13
Cc1cc(/C=C2\SC(=S)NC2=O)c(C)n1C	-7	46*	-2	-5	1	-6
CS(=O)(=O)Nc1cccc(C2=NN(S(C)(=O)=O)C(c3ccc4c(c3)OCO4)C2)c1 (stereo unspecified)	15	0	2	-3	5	-1
c1ccc(C2Nc3cccc4cccc(c34)N2)cc1	3	36*	13	-4	0	4
Cc1nc2ccccc2c(=O)n1/N=C/c1ccccc1	0	6	3	-1	2	-2
Cc1ccc(C(=O)NC(=S)NNC(=O)CC#N)cc1	5	35*	-1	1	0	4
CCc1cc2c(-c3ccccc3)cc(=O)oc2cc1OCC(=O)NCC1CCC(C(=O)O)CC1 (stereo unspecified)	-3	-2	1	-1	2	-2
COc1ccccc1NC(=O)c1cnc(SC)nc1	-11	1	1	0	-2	-7
C=CC[C@H](CC(=O)NCCO)C(=O)N[C@@H](COC(=O)[C@@H](CC=C)Cc1ccc(F)cc1)Cc1ccccc1	.	.	.	.	.	2
O=C1CC(NS(=O)(=O)c2ccc([N+](=O)[O-])cc2)CN1c1ccc(Cl)cc1 (stereo unspecified)	3	11	0	0	3	0
CC1Sc2ccc(S(=O)(=O)N3CCC(C(=O)N(C)Cc4ccco4)CC3)cc2NC1=O (stereo unspecified)	5	-4	-6	1	-2	-11
Cc1ccc(O)c(NC(=O)c2noc(C(C)C)c2[N+](=O)[O-])c1	7	35*	1	-4	10	0
CCOC(=O)c1c(NC(=O)CSc2nc3ccc(C)cc3[nH]2)sc2c1CC(C)(C)NC2(C)C	-17	-9	-2	-5	-13	7
CCc1ccc(NC(=O)Nc2cccs2)cc1	34*	19	3	-4	10	-4
Cc1ccc(S(=O)(=O)N2CCOCC2)cc1NC(=O)COC(=O)CNC(=O)c1ccc(C(C)(C)C)cc1	-10	35*	-5	-9	-10	-9
CCOC(=O)c1ccc(N2NC(=O)/C(=C/c3ccc(OC(=O)c4ccco4)c(OC)c3)C2=O)cc1	2	37*	9	0	5	-2
CCCCN(C)CCCNC(=O)c1cn(CC)c2ccc(S(=O)(=O)N3CCc4ccccc4C3)cc2c1=O	40*	14	2	-3	2	-2
O=C(N/N=C/c1c(Cl)[nH]c2ccccc12)c1ccc2c(c1)OCCO2	29*	-2	5	-10	-6	-3
CSc1cccc(NC(=O)c2cccc3cccnc23)c1	-12	4	-2	-11	-8	0
O=C1CN(C(=O)c2ccccc2F)C(c2ccccc2)c2cc(F)ccc2N1 (stereo unspecified)	30*	3	1	2	9	1
COc1ccc(C2Nc3cccc4cccc(c34)N2)cc1	14	35*	4	-3	-1	-4

High-throughput results: PubChem, The Scripps Research Institute Molecular Screening Center
